# Assay outcomes deposited in PubChem by several laboratories.
# Beta2AR agonist = agonists of human beta-2 adrenergic receptor inducing internalization; Am2.2-beta2AR cells, FAP receptor internalization, flow cytometry; response, % (concentration not given with the values); hit rate 0.43% among 340,000;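 active = response above a set limit, near 3 SD of response in nonfluorescent compounds, cut at about 42% in these data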
# GRK2 aptamer HTS = inhibitors of human GRK2 displacing RNA aptamer; P25098; bead flow cytometry, FAM-aptamer displacement from GRK2; inhibition of aptamer binding, % at 10 µM; hit rate 0.59% among 330,000;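 active = inhibition of aptamer binding above 40%, roughly 3 SD of noise, on plates passing a quality check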;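 also: median bead fluorescence of bound FAM aptamer so fluorescent compounds give negative values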
# Target sequence (P25098 whole entry, looked up): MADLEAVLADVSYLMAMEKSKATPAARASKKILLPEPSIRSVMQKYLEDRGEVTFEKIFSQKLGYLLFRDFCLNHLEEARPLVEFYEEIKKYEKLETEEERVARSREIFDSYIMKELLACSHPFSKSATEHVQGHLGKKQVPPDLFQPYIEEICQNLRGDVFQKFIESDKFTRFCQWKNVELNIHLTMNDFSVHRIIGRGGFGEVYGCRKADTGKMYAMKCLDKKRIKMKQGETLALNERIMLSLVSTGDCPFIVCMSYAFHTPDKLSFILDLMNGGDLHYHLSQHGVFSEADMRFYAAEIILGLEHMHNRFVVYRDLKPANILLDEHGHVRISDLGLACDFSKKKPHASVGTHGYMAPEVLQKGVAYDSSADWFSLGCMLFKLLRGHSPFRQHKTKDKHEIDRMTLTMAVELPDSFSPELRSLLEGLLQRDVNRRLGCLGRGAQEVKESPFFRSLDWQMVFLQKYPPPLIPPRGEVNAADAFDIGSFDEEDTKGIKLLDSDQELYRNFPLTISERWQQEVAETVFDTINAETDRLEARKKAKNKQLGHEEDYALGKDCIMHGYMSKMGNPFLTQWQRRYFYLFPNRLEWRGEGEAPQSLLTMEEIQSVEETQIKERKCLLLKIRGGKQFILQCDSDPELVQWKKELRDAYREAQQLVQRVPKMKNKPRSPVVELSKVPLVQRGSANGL
# Granule exo inh = blocks lytic granule exocytosis. TALL-104 LAMP-1 surface exposure, flow cytometry; cells stimulated with thapsigargin and PMA. inhibition, % at 10 µM. hit rate 0.66% among 360,000;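 active = inhibition above about 55%, limit read from the data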
# PP1 inh = counter-screen for PP5 inhibitors: inhibitors of human PP1-alpha. P62136. hit rate 0.9% among 320,000. inhibition, % at 6.7 µM. purified PP1alpha, OMFP fluorescence;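 active = inhibition above the mean inhibition of all tested compounds plus 3 SD, computed separately for each screening campaign, cut at about 15% in these data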
# NadD inh = NadD (S. aureus) enzyme inhibition; purified NadD enzyme, colorimetric absorbance read-out; inhibition, % at 20 µM; hit rate 0.78% among 360,000; in the data active = inhibition above about 26%
# GRK2 inh confirm = confirmation of human GRK2 inhibitors displacing RNA aptamer; hit rate 4% among 2,000; aptamer displacement, % at 10 µM; shares compounds with GRK2 aptamer HTS; bead-bound GRK2, FAM-aptamer displacement, flow cytometry;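 active = aptamer displacement above 40%, near three times the noise of non-fluorescent compounds, on plates passing quality checks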;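 also: negative values mostly reflect intrinsic compound fluorescence rather than true enhancement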
# Aptamer quench 1 = fluorescent aptamer quenching in GRK2 counter-screen dose response | shares compounds with GRK2 aptamer HTS | Fluorescent RNA aptamer beads, flow cytometry; stronger effect = higher value | fluorescence change (kMESF span), kMESF (concentration not given with the values) | 110 tested, under 10 active | AID 504521;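 active = compounds whose bead fluorescence drops by more than 37 kMESF across the dose range, marking them as dye quenchers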
# Aptamer quench SP = counter-screen for GRK2 aptamer inhibitors: fluorescent aptamer quenchers; Carboxyfluorescein RNA aptamer on beads, flow cytometry quenching; stronger effect = lower value; 2,000 tested, under 10 active; shares compounds with GRK2 aptamer HTS; AID 504580; fluorescence response (% of DMSO), % at 10 µM;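 active = compounds that quench the bead-bound fluorescent RNA probe, cutting fluorescence to under half of the solvent control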;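 also: counterscreen run without GRK2 so only probe quenching by compound is measured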
# GRK2 CP2 = confirmation of human GRK2 inhibitors binding RNA aptamer site; 360 tested, under 10 active; shares compounds with GRK2 aptamer HTS; inhibition of aptamer binding, % at 10 µM; bead-bound GRK2, FAM-aptamer displacement, flow cytometry;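 active = inhibition of aptamer binding above 40%, about triple the noise seen with nonglowing compounds, on plates passing quality control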;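 also: negative values mostly come from compounds that fluoresce themselves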
# FAM quench CP2 = quenches fluorescent RNA aptamer, GRK2 hit artifact; shares compounds with GRK2 aptamer HTS; carboxyfluorescein RNA aptamer beads, flow cytometry quenching; stronger effect = lower value; fluorescence response vs DMSO, % at 10 µM; 360 tested, under 10 active;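 active = response vs DMSO under 50%, meaning signal dropped by over half, treated as fluorescence quencher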;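 also: labelled aptamer on streptavidin beads without GRK2 as a quench counter-screen; 100% = bead fluorescence of DMSO wells and lower means quenching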
# The depositor's hits bear a star; i = inactive; u = inconclusive; x = no result shown. Shown are actives, neighbours in structure and some others; about 2.9% of the full set was active somewhere.
SMILES,Beta2AR agonist,GRK2 aptamer HTS,Granule exo inh,PP1 inh,NadD inh,GRK2 inh confirm,Aptamer quench SP,others
Cc1cc(=O)oc2cc(OCC(=O)Nc3nccs3)ccc12,-3,57*,3,-3,2,0,102,
COc1ccc(C(C)=O)cc1COc1cc(C)c(Cl)c(C)c1,5,0,2,-2,-7,x,x,
O=C(CCCN1C(=O)/C(=C/c2cccs2)SC1=S)Nc1cccc(C(=O)O)c1,-3,95*,1,-5,4,1,101,
Cc1ccc(OCCN(C)C(=O)C2CCC(=O)N(CCCN3CCOCC3)C2)cc1 (centres undefined),-5,0,-3,-3,-5,x,x,
Cc1cccc(C)c1NC(=O)CN(C)C(=O)c1ccc(NS(=O)(=O)c2ccc3[nH]c(=O)[nH]c3c2)cc1,0,0,4,-3,2,x,x,
COc1ccc(NC(=O)c2ccccc2Oc2ccccc2)c(OC)c1,10,0,47,1,-10,x,x,
O=C(O)c1cccc(N/N=C/c2sc(N3CCOCC3)nc2-c2ccccc2)c1,-4,4,-6,1,-6,x,x,
Cc1ccc(S(=O)(=O)C2(C(=O)NC3CCCC3)CC2)cc1,-3,0,-1,0,-5,x,x,GRK2 CP2=-28;FAM quench CP2=103
CC(=O)C1=C(O)C(=O)N(c2ccc(S(=O)(=O)Nc3nccs3)cc2)C1c1ccc(F)cc1 (centres undefined),-6,0,-3,5,5,x,x,
CN(Cc1ccccc1)C(=O)COC(=O)CCC(=O)c1ccc(F)cc1,0,31,4,x,-5,-4,97,
CC(=O)Nc1ccc(NC(=O)COC(=O)[C@@H]2CCCN2C(=O)c2cccs2)cc1,12,0,-1,x,3,x,x,
CCOc1ccc(CC(=O)NCc2ccc3c(c2)cc(C)n3C)cc1,-8,0,-4,2,2,-3,100,
COc1ccc(CCNC(=O)CN(c2ccccc2OC)S(=O)(=O)c2ccc(C)cc2)cc1,8,1,10,-4,-7,x,x,
C=C(C)C(=O)Nc1cccc(C2=NOC3(C2)C[C@H](C(N)=O)N(C(=O)/C=C/C)C3)c1 (some centres undefined),-3,70*,19,13,-2,50*,88,Aptamer quench 1=-1.4
O=C(Nc1ccc2c(c1)OCCO2)c1ccc(Br)s1,-8,0,0,-1,-8,3,102,
O=Cc1c(Nc2cccc(C(F)(F)F)c2)nc2ccccn2c1=O,-8,2,-13,3,-8,x,x,
COc1ccc(-n2c(C)cc(C(=O)CSc3nnc(-c4ccoc4C)n3C)c2C)cc1,-5,91*,-2,2,6,2,100,
CS(=O)(=O)N1CCN(c2ccccc2NC(=O)c2ccco2)CC1,-16,1,-8,2,-1,x,x,
Cc1ccccc1Cn1ccc(NC(=O)c2cnn3c(C(F)(F)F)cc(-c4ccco4)nc23)n1,8,31,2,7,10,2,90,
O=C1N=C(N2CCOCC2)S/C1=C/c1ccc(-c2ccc(F)cc2)o1,1,0,8,2,-1,x,x,
Cc1ccc(-c2ccc(CCC(=O)O)n2CC(=O)O)cc1,3,89*,0,-3,2,3,98,
COc1ccc(CN(C)C(=O)Cn2ccsc2=N)cc1OC,-2,0,-2,-2,-7,4,96,
CCN(CC)C(=O)CSc1nc2sc3c(c2c(=O)n1CCCOC)CCC3,2,0,10,-3,2,x,x,GRK2 CP2=-14;FAM quench CP2=100
CCCCCCN1C[C@@H](O)[C@H](n2cc(C3CC3)nn2)C[C@@H]1c1ccc(C)cc1,x,x,-1,x,6,x,x,
COC(=O)c1sc2ncn(N)c(=O)c2c1C,x,42*,x,-3,x,1,97,
SMILES,Beta2AR agonist,GRK2 aptamer HTS,Granule exo inh,PP1 inh,NadD inh,GRK2 inh confirm,Aptamer quench SP,others
CCCNC(=O)C1(C)CCCN(C(=O)c2ccccc2F)C1 (centres undefined),x,x,-4,x,2,x,x,
CCN(CC)CCOC(=O)c1ccc(N/C=C(/C#N)c2nc(-c3cc4ccccc4oc3=O)cs2)cc1,15,100*,-18,x,25,97*,38*,
COc1cccc(/C=C2\SC(=S)N(CCCC(=O)Nc3ccc(C(=O)O)cc3)C2=O)c1,9,3,6,8,-5,x,x,
O=c1c2ccccc2nnn1CSc1ccccc1,-2,97*,5,-2,3,x,x,GRK2 CP2=13;FAM quench CP2=100
COc1ccc(C2=NO[C@@H]3C(=O)N(c4ccc(C)cc4C)C(=O)[C@H]23)cc1OC,2,0,2,-3,-1,x,x,GRK2 CP2=-3;FAM quench CP2=104
CC(=O)N(CCc1ccccc1C)Cc1cc2ccc(C)cc2[nH]c1=O,11,61*,u,0,-7,-1,104,
COCCN1C(=O)N[C@@H](c2cccc(C(F)(F)F)c2)[C@@H](C(=O)OC)[C@H]1C,3,0,-9,-3,1,x,x,
COCCNC(=O)c1c(N)n(-c2ccccc2)c2nc3ccccc3nc12,-13,35,2,9,1,0,103,
CN(C(=O)CSc1cc(Cl)ccc1Cl)C1CCS(=O)(=O)C1 (centres undefined),-7,0,42,x,2,x,x,
Cc1cc(=O)[nH]c(SCc2cccc3ccccc23)n1,1,10,-6,-1,-9,-1,107,
Cn1c(CCC(N)=O)nnc1SCC(=O)Nc1ccccc1C(=O)NC1CC1,9,75*,-2,-8,-1,-17,98,
CCn1cc(CN2CCC(n3nccc3NC(=O)C(OC)c3ccccc3)CC2)cn1 (centres undefined),-3,0,-1,0,-1,x,x,
Cc1ccc(CNC(=O)CC(C)S(=O)(=O)c2ccc3c(c2)NC(=O)C(C)S3)cc1 (centres undefined),16,3,-1,-1,-5,x,x,GRK2 CP2=1;FAM quench CP2=100
COC(=O)c1ccsc1NC(=O)CCS(=O)(=O)c1ccc(Cl)cc1,12,1,-2,-1,6,x,x,GRK2 CP2=-38;FAM quench CP2=101
O=C(CNC(=O)c1ccc(F)cc1)N/N=C/c1cccnc1,4,0,-13,-1,2,x,x,
CC1CCN(C(=O)C(Cc2ccccc2)n2cccc2)CC1 (centres undefined),-6,56*,3,-2,2,3,100,
